Screening results from PubChem BioAssay.
TROY signal inh – TROY signaling inhibition; Q293 LMP1-TROYcd NF-kB luciferase reporter, 4 h; inhibition, % at 10 µM; 360,000 tested, 0.98% active; AID 1347056;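 active means compounds whose plate-normalised and pattern-corrected inhibition of the luciferase reporter signal at the single screening dose is 50% or more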
TWEAK Fn14 block – blocks TWEAK-Fn14 interaction in a reporter cell assay; TWEAK-stimulated Fn14 reporter cells, luciferase luminescence, 8 h; inhibition, % at 10 µM; 360,000 tested, 2% active; AID 1159606; in the data active means inhibition above about 50%
CF NFkB inh – blocks PAF-induced NF-kB reporter in cystic fibrosis cells | KKLEB NF-kB-GFP reporter, GFP fluorescence overnight | inhibition, % at 5 µM | 360,000 tested, 0.86% active | AID 588850;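 active means at least 50% inhibition at 5 µM, scaled per plate between neutral and stimulator controls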;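 further: PAF is a Pseudomonas aeruginosa culture filtrate used as stimulus; plate controls were PAF-stimulated DMSO wells for no effect and unstimulated DMSO wells for full effect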
Peg3 prom inh – reduces Peg3 promoter-driven luciferase expression in HeLa | HeLa PEG-Prom luciferase reporter, luminescence, overnight | inhibition, % at 20 µM | 360,000 tested, 1.7% active;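 active means inhibition of at least 50% at 20 µM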
KKLEB tox – counter-screen for CF NF-kB inhibitors: cytotoxicity; KKLEB CF airway cells viability, ATPlite luminescence, overnight; active compounds read low; cells stimulated with P. aeruginosa culture filtrate; activity change (cytotoxicity), % at 5 µM; 360,000 tested, 0.36% active; AID 602141;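 active means corrected activity change at or below -50% at 5 µM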
HIF-2a block – blocks HIF-2a reporter activity | 786-0 RCC cells HIF-2a reporter, luciferase luminescence, overnight | inhibition, % at 18.8 µM | 360,000 tested, 0.72% active | AID 624352;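 active means inhibition of the luminescence signal of 40% or more relative to plate controls, in a single-dose primary screen at 18.75 µM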
* = called active by the depositor; / = not tested or not shown. Hits are enriched below; roughly 4% of the tested compounds scored in any of these assays.

SMILES	TROY signal inh	TWEAK Fn14 block	CF NFkB inh	Peg3 prom inh	KKLEB tox	HIF-2a block
Cn1c(N)c(C(=O)COC(=O)c2ccccc2C(=O)c2ccccc2)c(=O)n(C)c1=O	9	21	-4	7	3	15
CCC(CC)COC(=O)C1=C(C)NC(=O)NC1c1ccc(OC)cc1 (stereo not given)	-8	10	-1	30	1	25
Cc1cc(C(=O)Nc2cnc3ccccc3c2)ccc1[N+](=O)[O-]	-52	-22	-16	-269	6	-313
CCCCc1c(-c2ccccc2OC)ncn1CCc1ccccc1OC	55*	17	/	/	/	-11
Cc1nc2c(ccc3nc(NC(=O)c4ccc5c(c4)OCCO5)sc32)s1	31	16	14	-5	-53*	-173
O=C(CCCN1C(=O)/C(=C/c2ccccc2Cl)SC1=S)Nc1ccccn1	60*	82*	12	16	-7	79*
O=c1oc(-c2ccccc2)nc2sc3c(c12)CCCC3	-32	53*	4	-173	-9	-366
CC(C)NC(=O)COC(=O)c1cc(F)c(F)cc1Cl	4	10	-1	5	5	7
COc1ccc(Br)cc1CN(C)C(=O)c1ccccc1OCc1c(C)noc1C	14	1	5	5	-6	-3
CC(C)CC(=O)Nc1ccc(-c2nc3ccccc3c(=O)[nH]2)cc1	15	61*	-2	-26	-2	-166
CC(C)(C)c1ccc(C(=O)Nc2ccccc2NC(=O)c2ccco2)cc1	/	96*	-2	-22	-2	-26
COc1ccc(C(N)c2csc(Nc3ccc(C(F)(F)F)cn3)n2)cc1 (stereo not given)	14	-11	29	20	-12	13
CSc1ccc(CN2CCC(CO)(Cc3ccc(Cl)cc3)CC2)cc1	26	4	2	73*	-18	17
O=C(Nc1ccc(Cl)c(Cl)c1)c1ccc(Cl)c(Cl)c1	-43	-59	-2	-127	-3	-272
COCCc1nc2ccc(C(=O)NCc3cccc(-n4cccn4)c3)cc2o1	-5	0	-1	-3	1	-18
O=C1c2[nH]c(=O)[nH]c(=O)c2CN1Cc1ccccc1	-6	9	-1	0	-4	-5
N#Cc1c(NC(=O)CSC2=NCCS2)sc2c1CCCC2	-41	-3	7	-71	-6	-84
CC1(C)CC(=O)C2=C(C1)c1c(ccc3ccccc13)NC2c1cc([N+](=O)[O-])cc([N+](=O)[O-])c1O (stereo not given)	53*	42	30	29	41	36
CC(=O)N1c2ccc(Cl)cc2C2C=CCC2C1c1cccc2ccccc12 (stereo not given)	24	50	35	66*	-18	17
O=C(CCN1C(=O)/C(=C/c2ccccc2Cl)SC1=S)N1CCOCC1	-33	12	72*	76*	-11	-15
Cc1ccc(NC(=O)C2CCN(S(=O)(=O)c3cc([N+](=O)[O-])ccc3Cl)CC2)nc1	12	25	18	14	-6	-18
CC(C)c1ccc(NC(=O)c2ccc(-c3ccnn3C)c3ccoc23)cc1	33	79*	-4	-126	2	-135
O=C(Nc1ccc(S(=O)(=O)Nc2nccs2)cc1)c1cccc(N2C(=O)c3ccccc3C2=O)c1	-3	8	-5	-12	-4	4
COCCCNC(=O)/C=C1\Sc2ccccc2N(Cc2ccccc2F)C1=O	-29	103*	-4	-109	2	-122
COc1cc(CNC(=O)c2cc(-c3ccc(OC)cc3C)n[nH]2)cc(OC)c1	-9	-20	-26	6	4	6
SMILES	TROY signal inh	TWEAK Fn14 block	CF NFkB inh	Peg3 prom inh	KKLEB tox	HIF-2a block
CC(C)C1CC(CCNCc2ccc3c(c2)OCO3)(c2ccccc2)CCO1 (stereo not given)	-11	18	7	-22	-7	15
COc1ccc(C2=NO[C@@](CC(=O)O)(C(=O)Nc3ccc4c(c3)OCCO4)C2)cc1	55*	43	10	-19	-10	-80
Cc1ccc(C)c(NC(=S)NC(NC(=O)OCc2ccccc2)C(Cl)(Cl)Cl)c1 (stereo not given)	49	61*	20	-15	-1	24
CCCCc1ccc(NC(=O)CSc2nc(=O)n(CCN(C)C)c3c2CCC3)cc1	10	15	17	26	-6	12
COc1ccc(-c2csc3ncnc(Nc4ccc(O)cc4)c23)cc1	46	28	32	2	-2	21
O=C(Oc1ccc(/C=N/n2cnnc2)cc1)c1cccc([N+](=O)[O-])c1	56*	10	37	19	-4	21
Oc1c(N=NC(=S)Nc2ccccc2F)c2ccccc2n1Cc1ccccc1Cl	17	-6	16	12	-14	19
COc1ccccc1C1CCN(Cc2c(C)[nH]c3ccccc23)CC1	-14	11	12	-9	-5	20
CC(C)CCCC(C)CCOC(=O)CN1CCCC1 (stereo not given)	-6	68*	-1	4	7	20
O=C(NC1CCN(c2ncccn2)CC1)c1cccc(F)c1	-41	0	5	5	3	11
CC(C)=CCc1c(O)cc(O)c2c(=O)c(O[C@@H]3O[C@@H](C)[C@H](O)[C@@H](O)[C@H]3O)c(-c3ccc(O)cc3)oc12	-4	20	68*	38	14	0
CCOC(=O)N1CCN(c2c(N3CCC(N4CCCCC4)CC3)c(=O)c2=O)CC1	-2	-1	-26	12	0	8
CCCc1[nH]nc2c1C(c1ccccc1OC)C(C#N)=C(N)O2 (stereo not given)	1	3	2	12	-7	17
CCOc1ccc2[nH]c3c(N4CCN(c5ccccn5)CC4)ncnc3c2c1	19	19	-20	47	0	1
COc1ccc(OCC(=O)NNc2c3ccccc3nc3ccccc23)cc1	-5	57*	-21	49	1	-1
COc1ccc(CC(=O)N2CCCC(C)C2)cc1 (stereo not given)	18	-1	0	-15	-5	-35
CCOc1ccc(C(=O)Nc2sc3c(c2C(=O)OC)CC(C)(C)NC3(C)C)cc1	6	-41	30	79*	-40	2
O=c1c(Cl)c(NCCCO)cnn1-c1nc2ccccc2[nH]1	-10	50	-7	99*	5	-99
